Molecules are shown by their SMILES. Records with an inconclusive call do not appear. Values without a mark were called inactive. Activity calls are given as the source filed them. The call rests on the fitted dose curve; in most records, active means well fitted cell-killing curve with a large enough effect in the repeat runs; inconclusive means weak or mixed curves, or effect the other way; inactive means flat fitted curve, though single readings scatter.
On the % scale 0 is the no-effect control and ±100 the full control effect; potency means the concentration at half of the fitted maximal effect.

The test can be described thus: Nuclear factor erythroid 2-related factor 2/antioxidant responsive element (Nrf2/ARE) small molecule agonists: qHTS cell viability counter screen in human keratinocytes (AID 1919968). Further: nearly all actives have a fitted effect of over 55% in size. To be noted: KeratinoSens HaCaT ARE cells viability, CellTiter-Fluor, 24 h; series mostly up to 92.4 µM; activity change, negative = cytotoxicity: at the top concentration. From the text:
U.S. Tox21 Program National Center for Advancing Translational Sciences [NCATS] Division of Preclinical Innovation [DPI] U.S. Environmental Protection Agency [EPA] National Institutes of Environmental Health Sciences [NIEHS] National Toxicology Program [NTP] U.S. Food and Drug Administration [FDA] Tox21 Assay Overview: Oxidative stress has been implicated in the pathogenesis of a variety of diseases ranging from cancer to neurodegeneration. The antioxidant response element (ARE) signaling pathway plays an important role in the amelioration of oxidative stress. The KeratinoSens (Givaudan, Switzerland) is an in vitro test method which quantifies luciferase induction as a measure of activation of Keap1-Nrf2-antioxidationt/electrophile response element (ARE) dependant pathway in HaCaT human keratinocytes stably transfected with a selectable plasmid. The KeratinoSens assay is a cell-based assay with a reporter cell line to detect potential skin sensitizers by their ability to induce the Nrf2/ARE-response. The activation of the report gene under culture conditions can be detected by ONE-Glo Luciferase Assay System (Promega, Madison, WI). This cell line has been used to screen the Tox21 10K compound library to identify agonists that induce oxidative stress. The cytotoxicity of the Tox21 compound library against the KS-ARE cell line was tested in parallel by measuring the cell viability using CellTiter- Fluor assay system (Promega, Madison, WI) in the same wells.
Tox21 Assay Protocol Summary: HaCaT derived cell line KeratinoSens were dispensed at 1,500 cells/5uL/well in 1536-well white wall/solid bottom plates using a Multidrop Combi (ThermoFisher Scientific, Waltham, MA) dispenser. After the assay plates were incubated at 37 C/5% CO2 for 5 h, 23 nL of compounds dissolved in DMSO, positive controls or DMSO only was transferred to the assay plate by a pintool workstation (Kalypsys, San Diego, CA). The plates were incubated at 37 C/5% CO2 for 23 h, followed by addition of 1uL/well of CellTiter-Fluor reagent into the assay plates using a Flying Reagent Dispenser (Aurora Discovery, San Diego, CA) for cell viability readout that measures cytotoxicity. After 1 h incubation at 37 C/5% CO2 the fluorescence intensity was measured using a ViewLux (PerkinElmer, Shelton, CT) plate reader.
For orientation: In qHTS, concentration-response curves come from the screen itself.
As for `COc1cc(C(=O)OCCCN2CCCN(CCCOC(=O)c3cc(OC)c(OC)c(OC)c3)CC2)cc(OC)c1OC`, the “activity change, negative = cytotoxicity” value is -9.72% [at 42.5 µM].

Consider `NC(CCC(=O)O)C(=O)O` (stereo not given), for which the “activity change, negative = cytotoxicity” value is 0.99%.

Turning to `O=C[C@@H](O)[C@H](O)[C@H](O)CO`, the “activity change, negative = cytotoxicity” value was 3.1%.

Take `CC(C)(C)C1CCCCC1=O` (stereo not given): the “activity change, negative = cytotoxicity” value is -3.85%.

For `Cc1nccn1-c1ccc(Sc2cccc(C3(C(N)=O)CCOCC3)c2)cc1`, the “activity change, negative = cytotoxicity” value is -0.948%.

`COc1ccc(/C=N/NC(=O)c2ccncc2)cc1OC`: the “activity change, negative = cytotoxicity” value is 5.14% [at 42.5 µM].

With `CC(=O)c1ccc2c(c1)Cc1ccccc1-2`, the “activity change, negative = cytotoxicity” value was 0.139%.

Consider `N[C@@H]1CONC1=O`, for which the “activity change, negative = cytotoxicity” value is 0.0467% [at 42.5 µM].

Regarding `Cc1ccc(Br)cc1`, the “activity change, negative = cytotoxicity” value was 0.894%.

As to `O=[N+]([O-])c1cccc(Cl)c1Cl`, the “activity change, negative = cytotoxicity” value is -0.133%.

`CCC(CC)Nc1ccc(C)c(C)c1`: the “activity change, negative = cytotoxicity” value was 0.378%.

Regarding `CC(C)Cc1ccc(CC(=O)O)cc1`, the “activity change, negative = cytotoxicity” value was 5.91% [at 42.5 µM].

Consider `CCCCN(CCC(=O)OCC)C(C)=O`, for which the “activity change, negative = cytotoxicity” value was -5.69%.

In the case of `O=C(O)c1cccnc1Nc1cccc(C(F)(F)F)c1`, the “activity change, negative = cytotoxicity” value is 0.331% [at 42.5 µM].

As to `CCN(CCC#N)c1ccccc1`, the “activity change, negative = cytotoxicity” value is -3.88%.

On to `CCN(Cc1cccc(S(=O)(=O)O)c1)c1ccc(C(=C2C=CC(=[N+](CC)Cc3cccc(S(=O)(=O)O)c3)C=C2)c2ccc(O)cc2S(=O)(=O)[O-])cc1`, for which the Potency is 33.1 µM (active).

As to `CC1(C)CC(=O)CC(C)(C)N1`, the “activity change, negative = cytotoxicity” value is 1.32%.

Regarding `Cc1ccc(C(N)=O)cc1N`, the “activity change, negative = cytotoxicity” value was 0.921%.

Take `CC(C)(C)C1=CC(=O)C=C(C(C)(C)C)C1=O`: the “activity change, negative = cytotoxicity” value was -1.26%.

For the molecule `CCCCCOC(=O)CCCCC`, the “activity change, negative = cytotoxicity” value was 3.23%.

With `c1cnc(N2CCN(Cc3ccc4c(c3)OCO4)CC2)nc1`, the “activity change, negative = cytotoxicity” value is 2.27% [at 42.5 µM].

With `CCCCC(CC)COC(=O)COc1cc(Cl)c(Cl)cc1Cl` (stereo not given), the “activity change, negative = cytotoxicity” value is 4.09%.

Consider `CCN(C)C(=O)Oc1cccc([C@H](C)N(C)C)c1`, for which the “activity change, negative = cytotoxicity” value is 0.912% [at 42.5 µM].

Turning to `COC(=O)CCSCCC(=O)OC`, the “activity change, negative = cytotoxicity” value was 1.57%.

As for `C=CCOCC(O)CS(=O)(=O)O` (stereo not given), the “activity change, negative = cytotoxicity” value is 4.04%.

Regarding `Cn1ccc2cc3c(cc21)CCN3C(=O)Nc1cccnc1`, the activity change, negative = cytotoxicity was 3.31% [at 19 µM].

For the molecule `CCCCCCCCOC(=O)c1cc(O)c(O)c(O)c1`, the Potency is 61.1 µM (active).

Consider `CCOc1ccc(O)cc1`, for which the “activity change, negative = cytotoxicity” value is 4.99%.

For `Cc1ccc(S(=O)(=O)NC(=O)NC2CCCCC2)cc1`, the “activity change, negative = cytotoxicity” value was -10.2% [at 42.5 µM].

As for `CCc1cc(C2=C(C(=O)O)N(c3ccccc3C(F)(F)F)S(=O)(=O)c3ccccc32)cc2c1OCO2`, the “activity change, negative = cytotoxicity” value was -9.36%.

On to `CCOC(=O)/C=C/c1ccccc1`, for which the “activity change, negative = cytotoxicity” value is -3.29%.

In the case of `COc1cc(-c2ccc(=O)[nH]n2)ccc1OC(F)F`, the “activity change, negative = cytotoxicity” value was 5.09% [at 42.5 µM].

For the molecule `CCC(=O)OCCOc1ccccc1`, the “activity change, negative = cytotoxicity” value was 2.96%.

Consider `COc1ccc(COC=O)cc1`, for which the “activity change, negative = cytotoxicity” value was -0.958%.

Turning to `Cc1cc(C2CCCCC2)n(O)c(=O)c1`, the Potency was 13.3 µM (active).

Turning to `COc1cccc(CCc2ccccc2OCC(CN(C)C)OC(=O)CCC(=O)O)c1` (stereo not given), the “activity change, negative = cytotoxicity” value is -21% [at 42.5 µM].

Regarding `O=C(O)CN(CCOCCOCCN(CC(=O)O)CC(=O)O)CC(=O)O`, the activity change, negative = cytotoxicity was -7.96% [at 0.349 µM].

`Fc1ccc(C(c2ccc(F)cc2)N2CCNCC2)cc1`: the “activity change, negative = cytotoxicity” value was -6.94% [at 42.5 µM].

On to `C[C@H]1[C@@H](c2ccccc2)NC(=O)N1C`, for which the “activity change, negative = cytotoxicity” value is 4.71%.

On to `CCCCCCCCC(=O)OCC(C)OC(=O)CCCCCCCC` (stereo not given), for which the “activity change, negative = cytotoxicity” value was 1.29%.

(Values after PubChem BioAssay (Tox21).)
